Shown are actives, neighbours in structure and some others; about 2.9% of the full set was active somewhere.
SMARCA2 act: SMARCA2 (BRM) function activators, primary screen, cell-based, luminescence, high throughput; 370,000 tested, 1% active; AID 652017, 2013; activation, % at 9.1 µM; MG213 cells, MMTV-luciferase reporter, dexamethasone, overnight; in the data active = activation above about 7.8%;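 also: 0% = vehicle wells and 100% = reference activator wells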
KLK7 zymogen act: proKLK7 zymogen activators, primary screen, biochemical, fluorescence intensity; Kallikrein-7 (Homo sapiens), P49862; purified proKLK7, EDANS-DABCYL substrate fluorescence; 100% is mature enzyme control, 0% vehicle; activation, % at 7 µM; 370,000 tested, 0.9% active; AID 652039, 2013;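 active = activation above the mean of all tested compounds plus 3 SD, computed per campaign excluding outliers beyond control limits, cut at about 13% in these data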
Target sequence (P49862 whole entry, looked up): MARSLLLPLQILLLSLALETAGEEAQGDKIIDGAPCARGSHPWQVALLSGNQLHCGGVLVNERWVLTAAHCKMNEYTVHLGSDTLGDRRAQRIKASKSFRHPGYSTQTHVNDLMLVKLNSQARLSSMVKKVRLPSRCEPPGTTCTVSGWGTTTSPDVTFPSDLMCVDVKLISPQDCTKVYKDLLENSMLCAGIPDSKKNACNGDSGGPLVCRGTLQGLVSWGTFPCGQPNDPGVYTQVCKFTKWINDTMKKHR
GAA850 FXN act: FXN promoter activators, primary screen, cell-based, luciferase luminescence, HEK293 lucGAA850 | HEK293 lucGAA850 FXN promoter luciferase reporter, 24 h; percent of 10 µM SAHA response | activation, % at 6 µM | 360,000 tested, 0.56% active | AID 540364, 2011;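 active = activation above the average of all compounds screened plus 3 SD, cutoff fixed separately per campaign, cut at about 7.5% in these data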;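 also: 0% = DMSO wells and 100% = 10 µM SAHA wells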
FAS TE block: FAS thioesterase domain inhibitors, primary screen, biochemical, fluorescence intensity, uHTS; recombinant FAS-TE, OMFH fluorogenic substrate, fluorescence endpoint; inhibition, % at 15 µM; 360,000 tested, 0.67% active; AID 602261, 2012;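 active = compounds whose normalised, plate-corrected inhibition of enzyme fluorescence in the single-dose primary screen is 50% or more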;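 also: 0% = DMSO with enzyme and 100% = substrate without enzyme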
GAA30 FXN cntr: GAA30 FXN promoter activators, confirmation, counter-screen for GAA850 frataxin promoter activator project, cell-based, luminescence, HEK293, lucGAA30, triplicate. activation, % at 6 µM. shares compounds with GAA850 FXN act. 1,900 tested, 66% active. HEK293 lucGAA30 FXN promoter luciferase, 24 h; DMSO = 0%, 5 µM ipriflavone = 100%;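 active = mean activation above the mean of solvent-only control wells plus 3 SD, cut at about 22% in these data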;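 also: counterscreen of GAA850 promoter hits where activity marks nonselective or luminescence artifacts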
GAA850 confirm: FXN GAA850 promoter activators in reporter cells, confirmation, cell-based, luminescence, HEK293 lucGAA850, triplicate; shares compounds with GAA850 FXN act; HEK293 lucGAA850 FXN promoter luciferase reporter, 24 h; 100% = activation by SAHA; activation, % at 6 µM; 1,900 tested, 86% active; AID 588351, 2011;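 active = mean activation above a set limit taken from the primary screen, cut at about 8% in these data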;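 also: 0% = DMSO wells and 100% = 10 µM SAHA wells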
FAS-TE conf: FAS thioesterase domain inhibitors, confirmation, biochemical, fluorescence intensity, single concentration; inhibition, % at 15 µM; shares compounds with FAS TE block; AID 624325, 2012; 2,300 tested, 45% active; recombinant FAS-TE, OMFH fluorogenic substrate;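 active = compounds inhibiting the enzyme by at least 50% at 15 µM in any one of the replicates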;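 also: 0% = enzyme with DMSO only and 100% = wells lacking enzyme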
Starred values were filed as active, the others as inactive; . = no result shown.

SMILES	SMARCA2 act	KLK7 zymogen act	GAA850 FXN act	FAS TE block	GAA30 FXN cntr	GAA850 confirm	others
CCOC(=O)c1ccc(N2C(=O)CC(N(Cc3ccc4c(c3)OCO4)C(=O)Nc3ccccc3)C2=O)cc1 (stereo unspecified)	-3	1	-5	14	.	.
O=C(Cc1ccccc1)N/N=C\c1ccc(Br)o1	.	.	0	-6	.	.
NC(=S)Nc1cccc2cc3ccccc3cc12	5	6	1	-63	.	.
Cc1ccc(Cn2c(/C=C/c3ccco3)nc3ccccc32)cc1	6	-1	8.0*	20	109*	44*
O=C(Cc1ccc([N+](=O)[O-])cc1)Nc1ccc2c(c1)OCO2	-3	0	-1	44	.	.
CC1(C)Cc2c(C#N)c(NCCN3CCOCC3)nc(-c3ccco3)c2CO1	0	1	5	5	.	.
O=C(Nc1ccc(F)cc1F)c1ccccc1-c1ccccc1	5	0	3	0	.	.
O=C(N(Cc1ccccc1)c1ccccn1)C12CC3CC(CC(C3)C1)C2	-3	0	11*	15	31*	11*
Cn1c(=O)c2nc(-c3ccccc3)oc2c2ccccc21	2	-1	12*	2	44*	24*
CN(Cc1ccccc1)c1nc(N)c([N+](=O)[O-])c(Nc2cccc(F)c2)n1	1	0	9.6*	22	27*	17*
O=C(CCc1nc2sc3c(c2c(=O)[nH]1)CCCC3)NCCOc1ccccc1	-1	0	0	-1	.	.
Cc1cc2ccccn2c1C(=O)c1ccc(Cl)cc1	3	0	-1	15	.	.
c1ccc2oc(SCc3cn4ccsc4n3)nc2c1	-1	0	4	-8	.	.
CN(CC(=O)Nc1cccc(F)c1)CC(=O)N(C)c1c(N)n(Cc2ccccc2)c(=O)[nH]c1=O	-3	0	2	-8	.	.
Nc1nc2sc3c(c2c(=O)s1)CCCC3	4	-1	8.2*	6	70*	28*
Cc1ccc2nc(-c3ccc(CN4CCC(c5nc6ccccc6[nH]5)CC4)cc3)c(-c3ccccc3)nc2c1	5	-8	.	.	.	.
O=C1[C@H](Cc2ccccc2)NCCCC[C@@H](c2ccc(Cl)cc2)N1Cc1ccccc1	-1	0	-1	26	.	.
Cc1nn(C)cc1C(C(=O)NC1CCCCC1)N(C(=O)Cc1cccs1)c1ccc(F)cc1 (stereo unspecified)	-5	-1	1	-5	.	.
CCN(Cc1ccccc1)C(=O)COC(=O)c1c(C)nsc1NC	-2	0	0	3	.	.
CC[C@@]12C(=O)N(c3cccc(Br)c3)C(=O)N1[C@H](c1ccc(F)cc1)[C@@H]1C(=O)N(C3CCCCC3)C(=O)[C@@H]12	-1	0	8.4*	52*	18	12*	FAS-TE conf=24
C/C(Cn1nnc([N+](=O)[O-])n1)=N\NC(=O)c1cccc(Cl)c1	3	0	3	-4	.	.
COc1cc(OC)c(OC)cc1/C=N/NC(=O)c1ccc(=O)n(C)c1	-2	0	-1	-16	.	.
Cc1ccc(S(=O)(=O)c2nc(S(C)(=O)=O)sc2N2CC(C)OC(C)C2)cc1 (stereo unspecified)	-3	-1	0	10	.	.
O=C(NC12CC3CC(CC(C3)C1)C2)c1cc([N+](=O)[O-])ccc1N1CCOCC1	1	1	10*	51*	17	10*	FAS-TE conf=39*
O=C(Nc1ccc(Cl)cc1)c1ccc2c(=O)n3c(nc2c1)CCCCC3	-1	0	18*	13	63*	25*
SMILES	SMARCA2 act	KLK7 zymogen act	GAA850 FXN act	FAS TE block	GAA30 FXN cntr	GAA850 confirm	others
Cc1nn(Cc2ccccc2)c(C)c1NC(=O)CCCn1nc(C)c([N+](=O)[O-])c1C	-6	0	8.4*	17	7	1
C#CCn1c2ccccc2c(=O)n1C(C)C	-3	3	.	-11	.	.
COc1cccc(N=Nc2ccc(O)c3ncccc23)c1	3	0	9.6*	8	-107	-33
COc1ccc(C(=O)C(C)N(C(=O)c2ccc(Cl)cc2Cl)N2C(=O)C3C4C=CC(C4)C3C2=O)cc1 (stereo unspecified)	-6	0	7.8*	60*	25*	14*	FAS-TE conf=9
CCCCC(=O)/C=C/n1c(=S)oc2ccccc21	3	1	8.5*	12	-20	23*
c1ccc2c(-c3nc(-c4ccncc4)no3)cccc2c1	3	0	10*	7	101*	32*
Cc1ccc2nc(C(F)(F)F)c(C#N)c(N)c2c1	0	-1	40*	2	79*	77*
Cc1nc(Nc2ccccc2Cl)sc1C(=O)Nc1ccccc1	-1	0	16*	10	67*	21*
COc1ccccc1N1C(=S)NC2CS(=O)(=O)CC21 (stereo unspecified)	-2	0	2	-6	.	.
O=C(NCCSc1ccccn1)c1ccc(Cl)cc1	0	0	3	-2	.	.
Oc1c(C=Nc2ccccc2)sc2ccccc12	3	1	10*	-18	112*	38*
O=C1NCCN1Cc1ccccc1	0	0	8.6*	-8	20	5
CC[C@]12c3[nH]c4ccc(OC)cc4c3CCN1C(=O)C(CC(=O)NCC13CC4CC(CC(C4)C1)C3)C[C@@H]2C(=O)N1CCN(C(=O)C2CC2)CC1 (stereo partly specified)	-7	0	15*	2	23*	15*
O=c1[nH]c2ccccc2nc1/C=C(\O)c1cccs1	5	0	11*	-13	116*	41*
COc1cccc(CNCCOCCO)c1OC	1	0	0	-10	.	.
CC1(Cc2ccc(C(F)(F)F)nc2)C(=O)Nc2cc(-c3ccccc3Cl)ccc21 (stereo unspecified)	-4	0	14*	25	12	14*
CCOc1ccc(NC(=O)CSc2nc3ccccc3c(=O)n2CCCC(=O)NCCCN2CCCC2=O)cc1	-3	0	-2	-2	.	.
CC(NC(=O)/C(C#N)=C/c1ccc([N+](=O)[O-])o1)c1ccccc1 (stereo unspecified)	6	1	10*	16	-56	8.5*

High-throughput results deposited in PubChem by several laboratories.
